From PubChem BioAssay (NCI) come the findings set out here.

Among the test systems are NCI-H23 lung; NCI-H226 lung; NCI-H322M lung; HOP-62 NSCLC; NCI-H460 lung; HOP-92 NSCLC; NCI-H522 lung; A549/ATCC NSCLC; 786-0 renal; COLO 205 colon; DU-145 prostate; K-562 leukemia; MALME-3M melanoma; MDA-MB-231 breast; RXF 393 renal; SF-268 CNS; SF-295 CNS; SF-539 CNS; UACC-257 melanoma; M14 melanoma.
Common to all, as to assay: NCI-60 one-dose screen, 48 h (100 = growth as untreated, 0 = no growth, -100 = all killed)
What all share (settings): 10 µM unless noted

This is part of a sample that, as a whole, favours compounds with a hit. Of some 83,000 tested, about 20% had one in any assay.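 Percent growth is the endpoint: 0 to 100 indicates growth inhibition (40 means 60% inhibition), 0 means no net growth, and negative values indicate cell death.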 Values without a mark were called inactive. Calls of active or inactive are those of the source. Rule for the calls: active = growth percent below 10; inactive = the rest.

For `C#CC(F)(F)[C@]1(O)CCC2C3CCC4=CC(=O)CCC4=C3[C@@H](c3ccc(N(C)C)cc3)C[C@@]21C` (stereo not given in full), the growth was 96.5% in the assay on NCI-H23 lung; 98.5% in the assay on NCI-H226 lung; 92.8% in the assay with NCI-H322M lung; 90.6% in the assay on HOP-62 NSCLC; 93.4% with NCI-H460 lung; 67.8% in the assay with HOP-92 NSCLC. The growth was 64.7% in the assay on NCI-H522 lung; 64.8% with A549/ATCC NSCLC; 69% with 786-0 renal; 101% with COLO 205 colon; 104% in the assay on DU-145 prostate; 85.9% in the assay with K-562 leukemia. Further, the growth in the assay on MALME-3M melanoma was 103%; in the assay on MDA-MB-231 breast, 84.7%; with RXF 393 renal, 98.1%; in the assay on SF-268 CNS, 95.9%; in the assay with SF-295 CNS, 86.2%; with SF-539 CNS, 82.7%. Also, the growth is 80.9% in the assay on UACC-257 melanoma and 86.1% in the assay with M14 melanoma.
`Nc1ncnc2c1N=C(c1ccc([N+](=O)[O-])cc1)CC(c1ccc3c(c1)OCO3)N2` (stereo not given): the growth is 83.8% in the assay on NCI-H23 lung; 86.5% in the assay with NCI-H226 lung; 87.3% in the assay on NCI-H322M lung; 86.6% with HOP-62 NSCLC; 96.2% in the assay on NCI-H460 lung; 34% with HOP-92 NSCLC. In addition, the growth is 84.9% with NCI-H522 lung; 96.6% in the assay on A549/ATCC NSCLC; 98.7% with 786-0 renal; 96.2% with COLO 205 colon; 94.6% in the assay with DU-145 prostate; 93.4% in the assay with K-562 leukemia. The growth in the assay with MALME-3M melanoma is 107%; with MDA-MB-231 breast, 75%; in the assay on RXF 393 renal it was 75.6%; with SF-268 CNS, 90.1%; in the assay with SF-295 CNS it was 67.5%; in the assay with SF-539 CNS, 85.7%. The growth with UACC-257 melanoma was 116%; with M14 melanoma, 119%.
For `Nc1nc(=O)n([C@H]2CC=C(CO)O2)cc1F`, the growth was 98.5% with NCI-H23 lung; 99.6% in the assay with NCI-H226 lung; 95.9% in the assay with NCI-H322M lung; 99.1% in the assay on HOP-62 NSCLC; 98.4% in the assay with NCI-H460 lung; 101% in the assay with HOP-92 NSCLC. Further, the growth with NCI-H522 lung was 80.7%; in the assay with A549/ATCC NSCLC, 89.7%; in the assay on 786-0 renal it was 102%; in the assay with COLO 205 colon, 107%; in the assay with DU-145 prostate, 107%; in the assay on K-562 leukemia it was 96.5%. Further, the growth was 97.9% in the assay on MALME-3M melanoma; 101% in the assay with MDA-MB-231 breast; 99.3% with RXF 393 renal; 99.3% in the assay with SF-268 CNS; 102% with SF-295 CNS; 107% in the assay with SF-539 CNS. Moreover, the growth with UACC-257 melanoma was 95.4%; with M14 melanoma, 105%.
With `Oc1c(Cl)cc(Cl)c2ccc(CN3CCNCC3)nc12`, the growth with NCI-H23 lung is 52.7%; in the assay with NCI-H226 lung, 61.6%; in the assay with NCI-H322M lung it was 58.1%; in the assay on HOP-62 NSCLC, 29.3%; with NCI-H460 lung, 31.8%; in the assay with HOP-92 NSCLC it was 54.1%. Besides, the growth in the assay with NCI-H522 lung was 67.8%; with A549/ATCC NSCLC it was 30.8%; in the assay on 786-0 renal it was 49.2%; in the assay on COLO 205 colon, 102%; with DU-145 prostate it was 50.8%; in the assay on K-562 leukemia it was 19%. Moreover, the growth was 67.9% with MALME-3M melanoma; 59.3% in the assay on MDA-MB-231 breast; 60.3% in the assay on RXF 393 renal; 39.9% with SF-268 CNS; 39.4% with SF-295 CNS; 58.3% in the assay with SF-539 CNS. Moreover, the figures for the growth in the assay with UACC-257 melanoma and with M14 melanoma were 70.9% and 47.7%, respectively.
Take `C#C[C@]1(O)CC[C@H]2[C@@H]3CC=C4c5sc(-c6cccc(C)c6)nc5CC[C@]4(C)[C@H]3CC[C@@]21C`: the growth in the assay with NCI-H23 lung was 73%; in the assay on NCI-H226 lung, 91.1%; in the assay on NCI-H322M lung, 66.1%; in the assay with HOP-62 NSCLC, 83.4%; in the assay with NCI-H460 lung it was 76.6%; in the assay with HOP-92 NSCLC, 49.6%. For the same molecule, the growth with NCI-H522 lung was 70%; with A549/ATCC NSCLC, 75.4%; in the assay on 786-0 renal, 32.8%; with COLO 205 colon it was 107%; in the assay on DU-145 prostate, 78.5%; with K-562 leukemia, 0.702% (active). In addition, the growth in the assay with MALME-3M melanoma is 83%; with MDA-MB-231 breast it was 59.8%; in the assay with RXF 393 renal, 11.7%; in the assay with SF-268 CNS, 60.8%; in the assay with SF-295 CNS, 58.5%; in the assay on SF-539 CNS, 15.9%. Further, the figures for the growth with UACC-257 melanoma and in the assay with M14 melanoma were 58.5% and 58.7%, respectively.
Take `COc1ccccc1/C=C/C1=C(C)CCC(c2ccccc2OC)C1C` (stereo not given): the growth in the assay with NCI-H23 lung is 26.8%; in the assay on NCI-H226 lung it was 45.8%; in the assay on NCI-H322M lung, 33.4%; in the assay on HOP-62 NSCLC, 17.3%; with NCI-H460 lung it was 3.73% (active); in the assay on HOP-92 NSCLC, -35% (active). For the same molecule, the growth was -45% (active) with NCI-H522 lung; 21.2% with A549/ATCC NSCLC; 12% in the assay on 786-0 renal; -45.3% (active) with COLO 205 colon; -8.51% (active) in the assay with DU-145 prostate; 18.2% with K-562 leukemia. For the same molecule, the growth in the assay on MALME-3M melanoma was 80.9%; in the assay with MDA-MB-231 breast, 17.2%; in the assay on RXF 393 renal, 28.5%; with SF-268 CNS it was 16.3%; in the assay with SF-295 CNS, -45.9% (active); in the assay with SF-539 CNS, 0.327% (active). Besides, the values for the growth in the assay with UACC-257 melanoma and with M14 melanoma were 57.9% and -10.7% (active), respectively.
In the case of `Cc1nn(C)c2ncnc(Nc3ccccc3Br)c12`, the growth was 101% in the assay on NCI-H23 lung; 96.3% in the assay with NCI-H226 lung; 106% with NCI-H322M lung; 101% with HOP-62 NSCLC; 106% in the assay on NCI-H460 lung; 104% in the assay on HOP-92 NSCLC. The growth in the assay with NCI-H522 lung is 98.7%; in the assay with A549/ATCC NSCLC, 99.3%; with 786-0 renal, 97.8%; with COLO 205 colon it was 119%; in the assay with DU-145 prostate it was 103%; in the assay with K-562 leukemia it was 97.1%. Also, the growth was 111% with MALME-3M melanoma; 85.2% with MDA-MB-231 breast; 104% with RXF 393 renal; 99.2% in the assay on SF-268 CNS; 95.8% in the assay on SF-295 CNS; 99.9% with SF-539 CNS. The growth in the assay with UACC-257 melanoma was 105%; in the assay on M14 melanoma it was 101%.
